VP16 counter = VP16 counterscreen qHTS for inhibitors of ROR gamma transcriptional activity; Drosophila S2 Gal4-VP16 UAS-luciferase, luminescence, 20 h; Potency, µM (titrated, usually from 53.6 µM), without a hit: top-dose activity, negative = inhibition, most hits filed as inhibitors; actives 3.5% (n = 310,000);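 also: Gal4-VP16 expression switched on by copper sulfate through the metallothionein promoter; potency is read from the fitted curve at half-maximal effect; nearly all actives have a fitted effect of over 50% in size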
PKM2 act = qHTS Assay for Activators of Human Muscle isoform 2 Pyruvate Kinase; AID 1631, 2009; Potency, µM (highest dose often 57.5 µM), for inactives: top-dose activation, actives largely listed as activators; purified PKM2, Kinase-Glo ATP luminescence, activation; response scale: 0% is enzyme alone, no compound; actives 0.34% (n = 260,000); Pyruvate kinase PKM (Homo sapiens), P14618; also: potency is read from the fitted curve at half-maximal effect; nearly all actives have a fitted effect of over 55% in size
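Purified hPK-M2 (>95% pure) converted ADP (0.1 mM final) to ATP with 0.5 mM PEP in 50 mM imidazole pH7.2, KCl, MgCl2, Tween 20, BSA; 1 h at room temperature. ATP detected by Kinase-Glo luminescence.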
CtBP-E1A inh = qHTS Assay for Inhibitors of the CtBP/E1A Interaction | AlphaScreen GST-E1A/His-CtBP binding, 1536-well; hits give low values | AID 651724, 2012 | actives 0.49% (n = 340,000) | activity change, % (test concentration not listed); in the data active = activity change below about -65%; inconclusive = mostly about -30% to -63%
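In 5 uL wells, 23 nL compound meets equimolar GST-E1A and His-CtBP (5X stock 125 nM each) for 2 h, 37 °C. Beads (5X, 50 ug/mL) then 1 h, 37 °C, dark.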
RORgamma inh = qHTS for inhibitors of ROR gamma transcriptional activity; Drosophila S2 Gal4-RORgamma UAS-luciferase reporter, 20 h; Potency, µM (doses to about 53.6 µM), for the others: top-dose activity change, negative = inhibition, actives largely listed as inhibitors; actives 5.4% (n = 310,000); also: potency is read from the fitted curve at half-maximal effect; nearly all actives have a fitted effect of over 60% in size
Target sequence (P51450 whole entry, looked up, the tested form may be a part): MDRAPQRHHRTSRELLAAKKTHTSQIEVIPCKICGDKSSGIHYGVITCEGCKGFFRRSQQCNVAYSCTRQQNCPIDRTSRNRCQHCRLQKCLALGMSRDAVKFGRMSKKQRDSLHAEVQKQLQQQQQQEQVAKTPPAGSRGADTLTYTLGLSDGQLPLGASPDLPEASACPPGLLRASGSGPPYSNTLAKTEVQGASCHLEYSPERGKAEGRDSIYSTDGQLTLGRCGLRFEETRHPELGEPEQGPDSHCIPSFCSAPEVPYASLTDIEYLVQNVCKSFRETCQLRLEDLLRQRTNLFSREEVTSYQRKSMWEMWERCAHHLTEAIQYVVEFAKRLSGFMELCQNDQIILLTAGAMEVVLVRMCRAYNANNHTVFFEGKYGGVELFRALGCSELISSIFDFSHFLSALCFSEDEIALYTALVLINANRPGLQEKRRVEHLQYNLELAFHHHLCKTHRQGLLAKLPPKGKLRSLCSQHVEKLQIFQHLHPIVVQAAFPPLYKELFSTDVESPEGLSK
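Read-out: Photinus luciferase luminescence; inhibitors lower reporter signal. Insect Schneider cells with Gal4-ROR gamma fusion under metallothionein promoter, UAS reporter; 700 uM final copper sulfate induction, 20 hr, ambient temperature.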
Six1-Eya2 blk = qHTS Assay for Inhibitors of the Six1/Eya2 Interaction; AlphaScreen GST-Six1/His-Eya2 binding, biochemical; hits give low values; activity change, % (no concentration beside the values); actives 0.56% (n = 360,000); in the data active = activity change below about -65%; inconclusive = mostly about -30% to -63%
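AlphaScreen with GST-Six1 and His-Eya2 (5X mix: 250 nM and 500 nM), glutathione donor and nickel acceptor beads; buffer 50 mM Tris pH 8.0, 300 mM NaCl, 1 mM TCEP; 1 h at 37 C in the dark.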
An asterisk follows results filed as active; ? = inconclusive; nt = no result given; [ ] = another dose, or the depositor's remark. Most compounds without a hit are left out; they make up all but 5.6% or so of the library. Unless noted, calls follow the shape of the dose curve; as a rule, active = well fitted curve in the direction sought with a large enough effect; inconclusive = small, poorly fitted or top-dose-only effect, or another doubt; inactive = no such curve, though single readings can be large; an effect the other way counts as inactive or inconclusive. % is scaled to controls: 0 for no effect and ±100 for the full control effect.

SMILES	VP16 counter	PKM2 act	CtBP-E1A inh	RORgamma inh	Six1-Eya2 blk
Cc1ccc2c(c1)c(N=NC(N)=S)c(O)n2Cc1ccccc1	2.5µM*	7%	9	1.6µM*	3
Cc1cccc(Cn2nc(C(C)(C)C)cc2C(=O)Nc2ccc(F)cc2)c1	-6%	2%	14	0%	23
COCCN(CCOC)C(=O)c1ccc(NS(=O)(=O)c2ccc3[nH]c(=O)[nH]c3c2)cc1	2%	-1%	-3	11%	0
Cc1ccc(S(=O)(=O)c2nc(S(C)(=O)=O)sc2N2CCC(C)CC2)cc1	?	nt	-1	-5%	-1
CCSc1nc2ccccc2n1C(=O)/C=C\c1ccc(OC)c(OC)c1	10µM*	1%	-8	10µM*	0
CC(C)(C)c1ccc(/C=C/C(=O)NC2=NCCS2)cc1	4.5µM*	-12%	1	2.8µM*	-6
COc1ccc(NC(=S)N2CCN(C/C=C/c3ccccc3)CC2)cc1	?	1%	-5	?	-22
COc1ccc(O)c(C(=O)CC(=O)c2ccc(F)cc2)c1	?	-1%	-12	?	-19
O=C(Nc1cccc(-c2nn[nH]n2)c1)c1cccs1	10µM*	7%	?	7.9µM*	?
CC(C)c1ccc(NC(=O)c2ccc3c(c2)C(=O)N(Cc2cccnc2)C3=O)cc1	18µM*	0%	-4	?	-2
Nc1ccc(S(=O)(=O)N2CCC(Cc3ccccc3)CC2)cc1	1%	nt	8	15%	-1
CC(C)N(C)CCOC(=O)C1COc2ccccc2O1 (stereo not drawn)	0%	-1%	-8	23%	-12
Cc1ccnc(NC(=S)NC(=O)/C=C/c2ccccc2)c1	?	-3%	5	2.8µM*	-1
CC(=NCc1ccco1)c1c(C)[nH]n(-c2nc3ccccc3s2)c1=O	?	-12%	2	?	2
COc1ccc(S(=O)(=O)N2CCCOC2CNC(=O)C(=O)NCc2ccccc2C)cc1 (stereo not drawn)	nt	nt	3	nt	-2
O=C(COc1ccccc1)Nc1ccccc1Cl	-6%	0%	nt	10%	8
CCN=c1scc(-c2ccco2)n1/N=C/c1ccc(O)cc1	0.5µM*	2%	-9	0.1µM*	-13
O=C(NNc1ncnc2c1cnn2-c1ccc(F)cc1)c1cccs1	-5%	0%	9	13µM*	-1
O=[N+]([O-])c1ccc(Cl)c(S(=O)(=O)/N=C(/c2ccccc2)N2CCOCC2)c1	20%	2%	4	5%	-3
CC(C)OCCCNC(=O)C1CCN(S(=O)(=O)c2ccc3nc4c(c(C(=O)O)c3c2)CCCCC4)CC1	-5%	nt	3	-3%	0
COc1cnc(-c2ccccn2)nc1N(C)C	?	-2%	-94*	18µM*	-89*
NC(=O)c1ccc(-c2ncc(-c3ccccc3)o2)cc1	11µM*	-2%	-9	1.8µM*	-3
Clc1ccc(CCNc2ncnc3nc[nH]c23)cc1	11µM*	8%	3	-22%	3
O=c1c2ccccc2nc(-c2cccc(Cl)c2)n1O	nt	6%	0	1%[0.365 µM]	2
COc1cccc(Nc2nc(C(N)c3ccccc3Cl)cs2)n1 (stereo not drawn)	nt	nt	?	nt	-18
SMILES	VP16 counter	PKM2 act	CtBP-E1A inh	RORgamma inh	Six1-Eya2 blk
CN(C)c1ccc(CNC(=O)c2cc(S(=O)(=O)N3CCOCC3)cn2C)cc1	0%	3%	8	24%	-2
O=S(=O)(c1ccc2c(c1)OCCO2)N1CCC(n2nnc3cc(F)ccc32)CC1	-6%	8.9µM*	1	34%	-2
Cc1ccc(NC(=S)Nc2cc(-c3ccccc3)[nH]n2)cc1Cl	2.2µM*	0%	0	0.79µM*	-7
COc1ccc(/C=C/C(=O)NC(=S)NCCc2ccc(OC)c(OC)c2)cc1	?	1%	1	2.8µM*	-1
N#CC(=Cc1ccc(-c2ccccc2)cc1)C(=O)c1ccccc1	nt	nt	9	nt	-1
CCOc1ccc(NC(=S)N2CCN(C/C=C/c3ccccc3)CC2)cc1	?	4%	-3	14µM*	-21
O=[N+]([O-])c1ccc(/C=N/n2c(-c3ccccc3)n[nH]c2=S)cc1	10µM*	10%	0	1.3µM*	-18
COc1ccc2c(c1)n([O-])c1c([n+]2=O)CCC1	5%	6%	0	4%	-4
Cc1occc1-c1nnc(SCC(=O)c2c(N)n(C3CC3)c(=O)[nH]c2=O)n1C	nt	nt	10	nt	3
COc1ccc(/C=N/NC(=O)c2c([N+](=O)[O-])c(C)nn2C)cc1	-19%	-4%	6	-26%	-1
NC(=O)CSc1nnc(-c2ccc(O)cc2)n1Cc1ccco1	-2%	-7%	-90*	-36%	-87*
O=C(CCSc1ccccc1)Nc1ccc(S(=O)(=O)Nc2ncccn2)cc1	2%	-1%	-4	5%	3
Cc1cc(C)c2cc(C#N)c(SCC(=O)NCc3ccco3)nc2c1	?	14%	-3	13µM*	-7
CCOC(=O)c1cc(-c2ccccc2)sc1NC(=S)Nc1cc(C)ccn1	2.2µM*	-1%	4	1µM*	-1
CCC(C)(C)NC(=O)COc1ccc(C(=O)c2ccccc2)cc1	13µM*	-2%	-1	34%	6
Cc1cn([C@H]2C[C@H](O)[C@@H](CCC(=O)NCCc3cccs3)O2)c(=O)[nH]c1=O	nt	nt	11	nt	8
CCSc1cc(C2C(C#N)=C(N)OC(C)=C2C(=O)OC)c(C)o1 (stereo not drawn)	-2%	-13%	1	13µM*	-1
O=C(COc1ccc(Br)cc1)NNC(=O)c1cc(S(=O)(=O)N2CCOCC2)ccc1Cl	nt	nt	4	nt	4
O=S1(=O)c2ccc(Br)cc2N2CCC[C@@H]2CN1Cc1ccccc1	nt	nt	0	nt	-1
Cc1ccnc(NC(=O)C(C)n2cc([N+](=O)[O-])cn2)c1 (stereo not drawn)	-7%	10%	-4	31%	-14
Oc1ccc2c(c1)OCC1(O)Cc3cc(O)c(O)cc3C21 (stereo not drawn)	5.6µM*	nt	-12	0.71µM*	-1
CCOC(=O)N1CCN(c2nc(N(c3ccccc3)c3ccccc3)nc(-n3ccnc3)n2)CC1	0%	0%	nt	8%	nt
COC(=O)c1c(NC(=O)Cc2ccccc2)sc(C)c1C	15%	-7%	-1	15%	14
CCOC(=O)COc1ccc2ccccc2c1/C=C/[N+](=O)[O-]	6.3µM*	?	9	13µM*	-3
C#CC(=O)N(c1ccc(OC)cc1OC)C(C(=O)NC1CCCC1)c1cccs1 (stereo not drawn)	7.9µM*	-1%	nt	6.3µM*	-12
CN(c1ccccc1)S(=O)(=O)c1cccc(NC(=O)c2ccc(=O)[nH]n2)c1	nt	nt	-4	nt	3
